Bioassay records from PubChem.
The entries come from a sample that favours hits as a whole.
CBX7 inh: blocks human CBX7 binding to H3K27me3 peptide; AlphaScreen His6-CBX7 / biotin-H3K27me3 peptide binding; stronger effect = lower value; normalised signal (fraction of DMSO) (no concentration beside the values); actives 1.1% (n = 66,000); AID 1224903; in the data active means normalised signal below about 0.5
Target sequence (O95931 whole entry, looked up): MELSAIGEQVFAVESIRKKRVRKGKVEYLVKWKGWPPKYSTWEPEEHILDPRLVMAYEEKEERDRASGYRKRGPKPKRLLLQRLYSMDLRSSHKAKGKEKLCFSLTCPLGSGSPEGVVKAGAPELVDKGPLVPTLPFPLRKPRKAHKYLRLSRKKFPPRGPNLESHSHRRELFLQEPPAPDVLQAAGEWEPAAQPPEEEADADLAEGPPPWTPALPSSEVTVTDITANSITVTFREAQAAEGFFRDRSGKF
Each line names hits and unclear results; the compound was inactive in the other large screens; ! = not confirmed by another sample.

CC(=O)Nc1nc(-c2ccc(Oc3ccccc3)cc2)cs1	none
CCN1CCN(c2oc(-c3ccccc3)nc2C#N)CC1	none
CCc1nnc(NC(=O)c2ccc(S(=O)(=O)N3CCCC3)cc2)o1	CBX7 inh 0.45
O=C(O)c1ccc(Nc2nc(-c3ccccn3)cs2)cc1	CBX7 inh 0.181
CCCNC(=O)Cn1cnc2sc(C(=O)NCCOC)c(C)c2c1=O	none
Cc1ccc2c(c1)N(CCCC(=O)NCCN(C)C)C(=O)CO2	none
O=C(O)c1cc(-c2ccc(O)cc2O)nc2ccccc12	none
Cc1ccc2cc(CCNC(=O)C(C)Oc3ccccc3)c(=O)[nH]c2c1 (stereo unspecified)	none
Cc1nc(C)c(-c2csc(Nc3ccc(Cl)cc3)n2)s1	none
COC(=O)c1c[nH]n2c(NC3CCCCC3)c(-c3cccc(Br)c3)nc12	none
COc1ccc(OCC(O)CN2CCCCCC2)cc1 (stereo unspecified)	none
COc1cccc(-c2nc(-c3cccs3)c(-c3cccs3)[nH]2)c1	none
CCc1nnc(NC(=O)CSc2nccn2C)s1	none
COCCNC(=O)C1CCN(Cc2nc(-c3ccc(OC)c(OC)c3)oc2C)CC1	none
Cc1ccn2c(-c3csc(Nc4ccccc4Cl)n3)c(C)nc2c1	none
COC(=O)Cn1cnc2c(nnn2Cc2ccc(F)cc2)c1=O	none
O=C(NCc1ccc(F)cc1)[C@H](Cc1ccccc1)N1Cc2ccccc2C1=O	none
O=C(CN1CC(c2ccccc2)CC1=O)N1CCN(c2ccccc2F)CC1 (stereo unspecified)	none
COc1cccc(-n2ccnc2SCC(=O)Nc2cc(OC)ccc2OC)c1	none
COc1ccccc1OCCCCCCc1c(C)n[nH]c1C	CBX7 inh 0.5
Cc1c(C(=O)NCCC(C)C)oc2ccc(S(=O)(=O)N3CCC4(CC3)OCCO4)cc12	none
Fc1ccc(-c2nc3ccc(C(F)(F)F)cc3nc2-c2ccc(F)cc2)cc1	none
COc1ccccc1NC(=O)c1c(-c2ccccc2Cl)noc1C	none
COc1ccc(-c2nc3cc(C)ccn3c2NC(=O)c2cc(Br)ccc2Cl)cc1OC	none
COc1ccc(N2CCN(c3oc(COc4ccc(F)cc4)nc3C#N)CC2)cc1	none
CSc1nc(C)cc(Oc2ccc(OCCOc3ccc(Br)cc3)nn2)n1	none
Cc1ccc(-n2ncc3c(NCc4cccnc4)ncnc32)c(C)c1	none
CCN(Cc1ccccc1)S(=O)(=O)c1ccc(C(=O)Nc2nnc(-c3cccc(OC)c3)o2)cc1	none
COc1ccccc1-c1nnc(NC(=O)c2ccc(S(=O)(=O)N3CCOCC3)cc2)o1	none
O=S(=O)(c1ccc(F)cc1)N(CCCN1CCOCC1)Cc1cccs1	none
Oc1ccc(-c2nc(-c3ccccc3)c(-c3cccs3)[nH]2)cc1	CBX7 inh 0.467
Cc1ccc2c(c1)N(C(C)C(=O)NCc1ccccc1)C(=O)CO2 (stereo unspecified)	none
COc1ccc(Nc2nc(C)nc3sc4c(c23)CCC4)c(OC)c1	none
CCN1CCN(CCCNC(=O)COc2ccc3c(c2)C(=O)CC(C)(C)O3)CC1	CBX7 inh 0.45
Cc1ccccc1OCc1nc(C#N)c(N2CCN(c3ccccc3)CC2)o1	CBX7 inh 0.42
CCOc1ccc2nc(N3CCC(C(=O)N4CCN(C)CC4)CC3)sc2c1	none
Cc1cccc(NC(=O)CSc2nc(-c3ccc4c(c3)OCO4)cn2-c2cccc(Cl)c2)c1	none
COC(=O)c1c[nH]n2c(NC3CCCC3)c(-c3cccc(C)c3)nc12	none
CCOc1ccc(NC2c3ccccc3C(=O)N2c2cccnc2)cc1 (stereo unspecified)	none
COc1ccc(C)cc1NS(=O)(=O)c1ccc2c(c1)CCN2C(=O)C1CCC1	none
Cc1nc2c(-c3ccc(F)cc3)c(C)nn2c(C)c1CCC(=O)NCCN1CCCC1	none
COc1ccc(S(=O)(=O)Nc2cccc(-c3cn4c(C)cccc4n3)c2)cc1	none
Cc1c(C(=O)NCc2ccccn2)oc2ccc(S(=O)(=O)N3CCC4(CC3)OCCO4)cc12	CBX7 inh 0.43
O=C(Nc1ccc2oc(-c3cc(F)c(F)cc3Cl)nc2c1)c1cc2ccccc2o1	none
CC(C)Cn1cc(C(=O)NCCCN2CCOCC2)c2c3ccccc3n(C)c2c1=O	none
COc1ccc(-c2nc(-c3ccccc3)c(-c3ccc(F)cc3)[nH]2)cc1	none
O=C(NCc1ccc(F)cc1)c1ccc2c(c1)N(Cc1ccccc1)C(=O)c1ccccc1S2(=O)=O	none
CCOC(=O)c1oc2ccccc2c1NC(=O)c1ccc(S(=O)(=O)N(C)Cc2ccccc2)cc1	none
CCOC(=O)c1c(NC(=O)COc2ccccc2C(C)(C)C)sc2c1CCCC2	none
O=C(CCCN1C(=O)c2cccnc2C1=O)N1CCN(c2ccccc2F)CC1	CBX7 inh 0.34
CCCCNC(=O)c1ccc2nc(-c3ccco3)c(-c3ccco3)nc2c1	none
CCOc1ccc(Nc2nc(-c3ccccn3)cs2)cc1	CBX7 inh 0.0182
COc1ccc(CNc2nc(SCC(=O)Nc3cc(C)[nH]n3)nc3ccccc23)cc1	CBX7 inh 0.37
CCN1CCN(C(=O)c2ccc3c(c2)NC(=O)c2ccccc2S3)CC1	none
CC(=O)NCCNC(=O)CCc1nc2sc3c(c2c(=O)[nH]1)CCCC3	none
COc1ccc(NC2c3ccccc3C(=O)N2c2ccc(Cl)cc2)cc1OC (stereo unspecified)	none
COc1ccc(CNC(=O)c2cnn3c(C)c(Cc4cccc(C)c4)c(C)nc23)cc1	none
COc1ccccc1OCCCCc1c(C)n[nH]c1C	none
Cc1cccc(NC(=O)c2ccc(COc3ccc(Br)cc3)cc2)n1	none
Cc1cccc(NC(=O)c2cc(S(=O)(=O)N3CCCCC3)ccc2F)c1	none
COc1ccc(Cl)cc1NC(=O)CSc1nccn1-c1ccc(F)cc1	CBX7 inh 0.4
O=C(Cn1c(SCc2ccccc2F)nc2ccncc21)Nc1cccc(F)c1	none
CCn1cnc2cc(NCc3ccccc3Cl)ccc21	none
COc1ccccc1-n1cnc2cc(NCc3ccc(N(C)C)cc3)ccc21	CBX7 inh 0.24
CCCn1cnc2cc(NCc3ccccc3Cl)ccc21	none
CCOC(=O)c1cnc2c(OC)cccc2c1NCCO	none
CCCc1cc(-c2[nH]ncc2-c2ccc3c(c2)OCCCO3)c(O)cc1OC	CBX7 inh 0.47
COCc1nnc(NC(=O)c2ccc(S(=O)(=O)N3CCCCCC3)cc2)o1	CBX7 inh 0.066
COc1cccc(-c2nc(-c3ccsc3)c(-c3ccccc3)[nH]2)c1OC	none
COC(=O)c1c[nH]n2c(NC3CCCC3)c(-c3cccc(OC)c3)nc12	CBX7 inh 0.38
CCOc1ccc(C2C(C(=O)Nc3cccc(C)n3)=C(C)NC3=C2C(=O)CC(C)(C)C3)cc1 (stereo unspecified)	none
CN(Cc1ccccc1)S(=O)(=O)c1ccc(C(=O)Nc2nnc(-c3ccc(F)cc3)o2)cc1	CBX7 inh 0.14
Cc1nc2ccccn2c1-c1csc(Nc2ccc(N(C)C)cc2)n1	CBX7 inh 0.47
Cc1ccc(OCc2nc(-c3ccc(Cl)cc3)no2)cc1	none
CCc1cc(-c2[nH]ncc2-c2ccc(F)cc2)c(O)cc1OC	none
COc1cccc(-c2nnc(NC(=O)c3ccc(S(=O)(=O)N4CCCC4)cc3)o2)c1	none
O=C(O)c1cccc(Nc2nc(-c3ccncc3)cs2)c1	none
CCC(C)NC(=O)CSc1nc(NC2CCCCC2)c2ccccc2n1 (stereo unspecified)	none
c1cnc(Nc2nc(-c3ccncc3)cs2)nc1	none
Cc1ccccc1OCCn1c(C2CC(=O)N(c3ccc(Br)cc3)C2)nc2ccccc21 (stereo unspecified)	none
Fc1ccc(-c2[nH]c(-c3cccs3)nc2-c2ccccc2)cc1	none
Cc1ccc2c(c1)N(CCC(=O)NCc1ccccn1)C(=O)CO2	CBX7 inh 0.34
CC(C)c1ccc(C(c2ccccc2)N2CCN(C(=O)CCc3c[nH]c4ccccc34)CC2)cc1 (stereo unspecified)	none
COc1ccc(-c2nnc(NC(=O)c3ccc(S(=O)(=O)N4CC(C)OC(C)C4)cc3)o2)cc1 (stereo unspecified)	none
Cc1cccc(CN2CCC(CNC(=O)C3c4ccccc4C(=O)N4CCc5ccccc5C34)CC2)c1 (stereo unspecified)	none
O=C(Nc1ccc2oc(-c3cccc(F)c3)nc2c1)c1cccs1	none
COc1ccc(OC)c(NC(=O)c2c(NCc3cccs3)sc3c2CCCC3)c1	none
COc1ccc(C(=O)Nc2cccc(-c3cn4cccc(C)c4n3)c2)cc1	none
Cc1cc(Nc2cccc(C(F)(F)F)c2)nc(-c2ccccc2O)n1	none
Cc1ccc(-n2c3c(cc(C(=O)Nc4ccccc4Cl)c2=O)C(=O)CCC3)cc1	none
Cc1ccc(-c2nnc(Nc3cccc(Cl)c3)c3ccccc23)cc1S(=O)(=O)NC(C)(C)C	none
O=C(CCN1C(=O)COc2ccccc21)NCc1ccccc1Cl	none
COc1ccc(NC(=O)c2sc3nc(-c4ccc(OC)cc4)cn3c2C)cc1	none
